The campaign covered roughly 360,000 compounds. About 10,000 (2.8%) were called active. Roughly 4% stayed inconclusive and do not appear here. Shown is part of a subset that was picked to be rich in actives. Unmarked numbers belong to inactive results. Calls come from the whole dose curve; as a rule, active = well fitted inhibition curve with a large enough effect; inconclusive = small, poorly fitted or top-dose-only effect; inactive = flat fitted curve, though single readings scatter.
% is set by controls: 0 for no effect and ±100 for the full control effect; potency is the fitted concentration of half-maximal effect.

This assay deals with Serine/threonine-protein kinase PLK1 (Homo sapiens) (UniProt P53350). Nature of the assay: qHTS for Inhibitors of PLK1-PDB (polo-like kinase 1 - polo-box domain): Primary Screen. For max response, negative = inhibition: series mostly up to about 57 µM. Note: nearly all actives have a fitted effect of over 65% in size. The note with it: Plk1 PBD binding of FITC phosphopeptide, fluorescence polarization. On the technique in general: qHTS replaces the single test concentration by a dilution series.
Serine/threonine-protein kinase PLK1 (Homo sapiens), sequence (P53350 whole entry, looked up, the tested form may be a part): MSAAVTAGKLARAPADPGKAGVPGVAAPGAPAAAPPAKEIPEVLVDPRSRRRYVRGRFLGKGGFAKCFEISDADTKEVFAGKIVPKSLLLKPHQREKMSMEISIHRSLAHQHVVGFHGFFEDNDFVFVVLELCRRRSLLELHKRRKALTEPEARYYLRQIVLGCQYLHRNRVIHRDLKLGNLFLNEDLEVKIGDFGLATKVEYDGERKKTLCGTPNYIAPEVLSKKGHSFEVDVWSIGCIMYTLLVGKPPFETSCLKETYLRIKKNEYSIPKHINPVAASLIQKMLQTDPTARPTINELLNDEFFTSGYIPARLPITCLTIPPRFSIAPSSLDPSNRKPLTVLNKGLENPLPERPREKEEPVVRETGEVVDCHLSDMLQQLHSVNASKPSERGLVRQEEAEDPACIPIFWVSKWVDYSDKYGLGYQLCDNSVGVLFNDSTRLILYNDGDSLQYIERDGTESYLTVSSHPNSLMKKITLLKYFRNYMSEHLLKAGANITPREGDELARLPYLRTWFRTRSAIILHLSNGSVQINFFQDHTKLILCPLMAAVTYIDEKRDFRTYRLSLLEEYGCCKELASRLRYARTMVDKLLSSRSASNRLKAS
Take `CCCCc1nnc(NC(=O)CSc2nc(C)cc(=O)[nH]2)s1`: the max response, negative = inhibition is -4.5%.

Take `CC(OC(=O)C1CC(=O)N(Cc2ccccc2)C1)C(=O)Nc1ccccc1[N+](=O)[O-]` (stereo unspecified): the max response, negative = inhibition was -3.81%.

Regarding `O=C(Cc1ccc(Br)cc1)N1CCN(c2ccccn2)CC1`, the Potency was 29.9 µM (active).

As for `COc1ccc(CNC(=O)c2ccc(-c3cccnc3)c3ccoc23)cc1OC`, the max response, negative = inhibition was -7.35%.

As for `N#Cc1c(-c2cccs2)nc(SCC(=O)c2ccc(Br)cc2)[nH]c1=O`, the Potency is 26.7 µM (active).

With `CCOC(=O)N1CCN(C(c2ccnc3ccccc23)c2nnnn2-c2c(C)cccc2C)CC1` (stereo unspecified), the max response, negative = inhibition was 6.16%.

As to `CCOC(=O)c1c(NC(=O)C2(C)Cc3ccccc3C(=O)O2)sc2c1CCCC2` (stereo unspecified), the Potency was 23.8 µM (active).

With `COc1ccccc1CNC(=O)c1ccc(CS(=O)(=O)c2ccccc2)o1`, the max response, negative = inhibition is -4.65%.

Regarding `Nc1cccc(-c2cncc(N3CCN(Cc4ccccn4)CC3)n2)c1`, the max response, negative = inhibition is -6.49%.

In the case of `CCn1c(=S)sc2c(=O)n(CC(=O)Nc3ccc(OC)cc3)c(C)nc21`, the Potency is 33.6 µM (active).

`CCCOc1ccc(F)cc1-c1cc(C(=O)Nc2ccc(F)cc2)[nH]n1`: the max response, negative = inhibition was 6.37%.

Take `O=C1CCC(=O)N1CCC(=O)N(C(=O)NC1CCCCC1)C1CCCCC1`: the max response, negative = inhibition is -3.92%.

Consider `COc1ccc(NC(=O)Cn2c(-c3ccc(OC)cc3)cn(-c3ccc(C)cc3)c2=O)cc1`, for which the max response, negative = inhibition is -2.89%.

Turning to `CCOC(=O)N1CCN(S(=O)(=O)c2ccc(-n3cnnn3)cc2)CC1`, the max response, negative = inhibition was -22.3%.

In the case of `Cc1csc(=O)n1CCC(=O)OCC(=O)Nc1ccc(N2CCOCC2)cc1`, the max response, negative = inhibition is 1%.

Turning to `Cn1nnnc1NCc1ccc(Cl)c(Cl)c1`, the max response, negative = inhibition was -14%.

In the case of `Cc1cc(Br)cn2c(Cc3ccccc3C(F)(F)F)c(-c3ccc(Cl)cc3)nc12`, the max response, negative = inhibition was 2.92%.

On to `COc1ccc(CNC(=O)CSc2n[nH]c(N)n2)cc1OC`, for which the max response, negative = inhibition is -18.3%.

For the compound `Cc1cccc(S(=O)(=O)N(C)C[C@H]2OCc3cnnn3CCCC(=O)N([C@@H](C)CO)C[C@H]2C)c1`, the max response, negative = inhibition was -16.9%.

Regarding `COc1ccc(CN2C(=O)C(CC(=O)NCCN3CCOCC3)CC(C(=O)N(C(C)C)C(C)C)=C2C)cc1` (stereo unspecified), the max response, negative = inhibition was 4.68%.

Regarding `CCOC(=O)CNc1nc(Cl)nc(Nc2ccc(OC)cc2OC)n1`, the max response, negative = inhibition was 0.534%.

In the case of `O=S(=O)(NC1CCCCC1N1CCC(O)CC1)c1ccc(Cl)cc1` (stereo unspecified), the max response, negative = inhibition is -6.48%.

As for `Cc1nc(-c2ccccc2)sc1C(=O)/C=C/N(C)C`, the Potency was 29.9 µM (active).

`Cc1ccc(-c2nn(-c3ccccc3)cc2/C=C2\SC(=S)N(CCCCCC(=O)O)C2=O)o1`: the max response, negative = inhibition is 165%.

Turning to `O=C(CNc1ccc(F)cc1F)NC(=O)NCc1ccco1`, the max response, negative = inhibition was -20.1%.

`Cc1ccc(NC(=O)C2CCCN2C(=O)OCc2ccccc2)cc1C` (stereo unspecified): the max response, negative = inhibition was 2.68%.

Regarding `CC1=NOC(=O)/C1=C\c1ccccc1`, the Potency is 16.8 µM (active).

For the compound `Cc1ccc(C(NC(=O)C2CCN(CCOc3ccc(Cl)cc3Cl)CC2)c2ccccn2)cc1` (stereo unspecified), the max response, negative = inhibition is -11.3%.

With `Cc1c(C(=O)NCC2CC2)sc(=O)n1Cc1cccc(F)c1`, the max response, negative = inhibition was 3.08%.

As to `CC(=O)N1CCN(C(=O)c2cc(-c3ccc(Cl)s3)nc3ccccc23)CC1`, the max response, negative = inhibition is 4.68%.

As to `COC(=O)[C@]12CCCCC=C1N(CCC1=CCCCC1)C(=O)[C@H](CC(=O)NCC1CCCCC1)C2`, the max response, negative = inhibition was -2.73%.

For the compound `COc1cc(C=O)ccc1Oc1nnnn1-c1ccccc1`, the max response, negative = inhibition is -3.25%.

In the case of `CC(C)c1ccc(NC(=S)NC2CC3C=CC2C3)cc1` (stereo unspecified), the max response, negative = inhibition was -23.1%.

In the case of `Nc1nc2c(ncn2[C@@H]2O[C@H](CNS(=O)(=O)N3CCc4ccccc4C3)[C@@H](O)[C@H]2O)c(=O)[nH]1`, the max response, negative = inhibition was -3.21%.

Regarding `Cc1cc(C)c(S(=O)(=O)N2CCOCC2)cc1C`, the Potency was 10.6 µM (active).

On to `CC1(C(=O)NS(=O)(=O)c2ccccc2)CCN1C(=O)C1CCCCC1` (stereo unspecified), for which the max response, negative = inhibition was -5.58%.

On to `CCn1c(SCC(=O)Nc2sc(C)c(C)c2C#N)nnc1C1CC1`, for which the max response, negative = inhibition was -26.7%.

For `CN1OC[C@@H]2CN(S(=O)(=O)c3cccc(C(F)(F)F)c3)[C@H](c3ccc(-c4cc5ccccc5o4)cc3)C[C@@H]21`, the max response, negative = inhibition is -19.4%.

`COCCCNC(=O)c1ccc(CNS(=O)(=O)c2ccc(NC(C)=O)cc2)cc1`: the Potency is 26.7 µM (active).

For `c1cc(-c2nn[nH]n2)ccc1CN1CCCCC1`, the max response, negative = inhibition was -9.14%.

Consider `COc1cc(/C=C2\SC(=O)NC2=O)ccc1OCc1ccc(Cl)nc1`, for which the max response, negative = inhibition was -13.4%.

Consider `Clc1ccccc1Nc1nc(NCc2cccs2)nc2ccsc12`, for which the max response, negative = inhibition was 0.746%.

For `COC(=O)C1=CN(c2c(C)cc(C)cc2C)C(N)=C(C#N)C1c1cccc(F)c1` (stereo unspecified), the max response, negative = inhibition was 0.842%.

On to `CCOC(=O)C1CCCN(C(=O)c2cccc3ccccc23)CC1` (stereo unspecified), for which the max response, negative = inhibition was -9.5%.

For the compound `CCN1CCN(CCNC(=O)c2ccc3c(c2)NC(=O)/C(=C\c2cccc(Cl)c2)S3)CC1`, the max response, negative = inhibition was -9.11%.

For `CN(C)CCOc1cccc(Br)c1`, the max response, negative = inhibition is -4.17%.

For `Cc1cc(NC(=O)CSc2nc(C(C)C)nc3sc4c(c23)CCC(C)C4)no1` (stereo unspecified), the max response, negative = inhibition was -3.46%.

`COc1ccc(Nc2cc(=O)oc3ccccc23)cc1`: the max response, negative = inhibition is -6.94%.

For `COC(=O)c1sccc1NC(=O)c1ccc(Cl)cc1`, the max response, negative = inhibition is -7.12%.

`Nc1ccc2c(c1)C(O)c1ccc(Cl)cc1-2` (stereo unspecified): the max response, negative = inhibition was -6.61%.

Regarding `O=C(Nc1ccccc1-c1nnn(CC(=O)N2CCN(c3ccccc3)CC2)n1)c1cccs1`, the max response, negative = inhibition is -6.64%.

In the case of `COc1cc(NC(=O)C2=C(C)OCCS2)c(Cl)cc1C(=O)NCCCN1CCCC(C)C1` (stereo unspecified), the max response, negative = inhibition is -4.33%.

With `COC(=O)c1ccc(CN2C(=O)C(Cc3ccccc3)ON=C2c2ncccc2C)o1` (stereo unspecified), the max response, negative = inhibition is 5.05%.

For the compound `COc1cccc(-c2cc(NC(C)=O)c3ncc(-c4cccc(C(C)=O)c4)n3c2)c1`, the max response, negative = inhibition was -19.9%.

For the compound `O=C(Oc1ccccc1Cl)c1ccc(N2CCOCC2)c([N+](=O)[O-])c1`, the max response, negative = inhibition was -14.3%.

For `Cc1ccc(S(=O)(=O)N2[C@@H](c3ccc(Br)cc3)C(C(=O)O)=C[C@H]2CC2CCCC2)cc1`, the Potency is 23.8 µM (active).

Turning to `CSc1ncnc2c1ncn2CCCNCC1CCCCC1`, the max response, negative = inhibition is 2.12%.

On to `CCN(CC)S(=O)(=O)c1cccc(NC(=O)c2ccc(S(=O)(=O)N3CCCC3)cc2)c1`, for which the max response, negative = inhibition was 2.45%.

Consider `COc1ccc(NC(=O)CSc2nnnn2-c2cccc(OC)c2)cc1`, for which the max response, negative = inhibition was 5.21%.

As to `CCOC(=O)[C@]12CCCC=C1N(Cc1ccc3c(c1)OCO3)C(=O)[C@H](CC(=O)N1CCN(C(=O)c3ccco3)CC1)C2`, the max response, negative = inhibition was -17.4%.

Turning to `CCN(CC)C(=O)C1=C(C)N(Cc2ccc(F)cc2)C(=O)C(CC(=O)NCc2cccc3ccccc23)C1` (stereo unspecified), the max response, negative = inhibition is -13.9%.

For the compound `O=C(C1CC(=O)N(c2ccc(F)cc2)C1)N1CCN(c2ccccc2)CC1` (stereo unspecified), the Potency is 18.9 µM (active).

Regarding `COc1ccc(N(C)C(=O)CCS(=O)(=O)c2cccc3nsnc23)cc1`, the max response, negative = inhibition is -20.6%.

For the compound `O=C(C(=O)N1CCN(c2ccccc2)CC1)c1ccc2c(c1)OCO2`, the max response, negative = inhibition was -10.2%.

As to `COc1ccccc1NC(=O)C(CC(=O)O)Cc1cc(C)cc(C)c1` (stereo unspecified), the max response, negative = inhibition was -4.75%.

As for `CCOC(=O)C1(CCOc2ccccc2)CCN(Cc2cc(OC)cc(OC)c2)CC1`, the max response, negative = inhibition was -2.45%.

As for `c1ccc(Cn2nnc3c(NCC4CC4)ncnc32)cc1`, the max response, negative = inhibition was -24.2%.

Take `CC1C(=O)N(Cc2cn(Cc3ccco3)nn2)CCS(=O)(=O)N1Cc1ccc(-c2cccc(CO)c2)cc1` (stereo unspecified): the max response, negative = inhibition was -3.83%.

For the compound `COC(=O)/C=C\C(=O)Nc1cccc([N+](=O)[O-])c1`, the Potency was 5.97 µM (active).

Consider `CCc1oc(-c2ccc(OC)cc2)c(C(=O)OCCCCCO)c1C(C)OCCO` (stereo unspecified), for which the max response, negative = inhibition was -3.22%.

As for `Nc1nc(CSc2nnnn2-c2ccccc2)nc(Nc2ccccc2)n1`, the max response, negative = inhibition was 0.127%.

`Cc1ccc(S(=O)(=O)N2C[C@@H](C)[C@]3(C2)[C@H](O)[C@H](OC(=O)NCc2ccccc2)C[C@H]2C(=O)N(c4ccccc4)C(=O)[C@H]23)cc1`: the max response, negative = inhibition was -4.82%.

Consider `C#CCOc1ccccc1/C=C1/C(=O)ON=C1C`, for which the Potency is 2.38 µM (active).

Take `CCc1nnc(NC(=O)c2ccco2)s1`: the max response, negative = inhibition is -6.68%.

Consider `CNS(=O)(=O)c1ccc(NC(=O)C2CC(=O)N(c3ccc(Cl)cc3)C2)cc1` (stereo unspecified), for which the Potency is 26.7 µM (active).

With `CC(=NNC(N)=O)C1CC2CCC1CC2` (stereo unspecified), the max response, negative = inhibition was -7.72%.

Turning to `CCCCN1C(=O)C(CC(=O)NCc2cccs2)CC(C(=O)N2CCOCC2)=C1C` (stereo unspecified), the max response, negative = inhibition is 5.78%.

For the compound `Cn1c(=O)oc2cc(S(=O)(=O)NCCC(=O)NCc3ccccc3Cl)ccc21`, the Potency is 23.8 µM (active).

On to `Cc1cc(NC(=O)CSc2nc3cc(Cl)ccc3c(=O)n2Cc2ccco2)no1`, for which the Potency was 21.2 µM (active).

As for `CC1(C(=O)NCc2ccccc2)CSCC(=O)N1CCCN1CCOCC1` (stereo unspecified), the max response, negative = inhibition is 6.34%.

As to `COc1ccccc1N1CC(C(=O)Nc2nnc(SCC(=O)NCC3CCCO3)s2)CC1=O` (stereo unspecified), the max response, negative = inhibition is -29%.

Regarding `Cc1nc(SCC(=O)N2CC(=O)Nc3ccccc32)c2c(C)c(C)sc2n1`, the max response, negative = inhibition was -1.22%.

`Cc1oc(-c2cccc(Cl)c2)[n+]([O-])c1C`: the Potency was 29.9 µM (active).

In the case of `CCCCCCN1CCN(C2CN(Cc3cn(CCCCCC)nn3)S(=O)(=O)C2)CC1` (stereo unspecified), the max response, negative = inhibition was 6.53%.

Consider `CCc1nc2c(OCCOc3ccccc3)cccn2c1N(C)C(=O)c1cccs1`, for which the max response, negative = inhibition was -1.33%.

For the compound `S=c1[nH]nc(Nc2ccccc2)s1`, the Potency was 23.8 µM (active).

`O=C(NCc1ccc(F)cc1)c1cc(C2CCCCN2C(=O)c2cccs2)on1` (stereo unspecified): the max response, negative = inhibition is -1.47%.

With `O=C(NNS(=O)(=O)c1ccc(F)cc1)c1cnccn1`, the max response, negative = inhibition was -1.36%.

In the case of `Nc1nc2c(Br)ccc(Br)c2cc1C(=O)NCCc1ccccc1`, the max response, negative = inhibition was -9.21%.

`C#CC(CCN1CCCCC1)(OC)c1ccccc1` (stereo unspecified): the max response, negative = inhibition was -7.33%.

Take `Cc1ccc2[nH]cc(CCCN3C(=O)c4ccccc4C3=O)c2c1`: the Potency was 29.9 µM (active).
